# From PubChem BioAssay AID1159580 (chemical genetic matrix, 2015)
# About 2,000 (36%) of roughly 5,500 compounds were called active. Roughly 18% stayed inconclusive and do not appear here. The list shows a part of the results. A number with no mark means an inactive call. No stated cut-off is given here; in the data, active means normalized growth mostly below about 0.91 (no sharp cut-off); inconclusive means no clear call, values can overlap the other calls; inactive means mostly above about 0.92.
# Test: chemical genetic growth profiling, strain panel (AID 1159580);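 further: tested at 20 µM; growth read once vehicle control cultures reached saturation at 30 °C; 1 = growth at the plate median or of vehicle wells; lower values mean less growth of the strain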
# Conditions: growth OD
smiles,measurement,setting,value
COc1c2ccoc2cc2oc(C)cc(=O)c12,normalized growth,"S. cerevisiae deletion strains, locus YKL009W, strain mrt4, active compounds read low",0.965
same,normalized growth,"S. cerevisiae deletion strains, locus YKL068W, active compounds read low",0.982
same,normalized growth,"S. cerevisiae deletion strains, locus YKL085W, strain MDH1 (second series), active compounds read low",0.974
same,normalized growth,"S. cerevisiae deletion strains, locus YKL085W, strain MDH1, active compounds read low",0.974
same,normalized growth,"S. cerevisiae deletion strains, locus YKL160W, strain elf1, active compounds read low",0.993
same,normalized growth,"S. cerevisiae deletion strains, locus YKL190W, strain CNB1, active compounds read low",0.978
same,normalized growth,"S. cerevisiae deletion strains, locus YKR001C, strain vps1, active compounds read low",0.961
same,normalized growth,"S. cerevisiae deletion strains, locus YKR026C, strain gcn3, active compounds read low",0.982
same,normalized growth,"S. cerevisiae deletion strains, locus YKR091W, strain srl3, active compounds read low",0.998
same,normalized growth,"S. cerevisiae deletion strains, locus YLL001W, strain dnm1, active compounds read low",0.998
same,normalized growth,"S. cerevisiae deletion strains, locus YLL026W, active compounds read low",0.992
same,normalized growth,"S. cerevisiae deletion strains, locus YLL041C, strain sdh2, active compounds read low",1.01
same,normalized growth,"S. cerevisiae deletion strains, locus YLR027C, strain aat2, active compounds read low",0.997
same,normalized growth,"S. cerevisiae deletion strains, locus YLR039C, strain RIC1, active compounds read low",0.968
same,normalized growth,"S. cerevisiae deletion strains, locus YLR058C, strain SHM2, active compounds read low",0.936
same,normalized growth,"S. cerevisiae deletion strains, locus YLR102C, strain apc9, active compounds read low",0.992
same,normalized growth,"S. cerevisiae deletion strains, locus YLR113W, strain HOG1, active compounds read low",1.1
same,normalized growth,"S. cerevisiae deletion strains, locus YLR221C, strain rsa3, active compounds read low",0.987
same,normalized growth,"S. cerevisiae deletion strains, locus YLR258W, strain gsy2, active compounds read low",0.987
same,normalized growth,"S. cerevisiae deletion strains, locus YLR262C, strain YPT6 (second series), active compounds read low",1.03
same,normalized growth,"S. cerevisiae deletion strains, locus YLR262C, strain YPT6, active compounds read low",0.92
same,normalized growth,"S. cerevisiae deletion strains, locus YLR268W, strain sec22, active compounds read low",1.02
same,normalized growth,"S. cerevisiae deletion strains, locus YLR320W, strain mms22, active compounds read low",0.993
same,normalized growth,"S. cerevisiae deletion strains, locus YLR330W, strain CHS5, active compounds read low",0.986
same,normalized growth,"S. cerevisiae deletion strains, locus YLR342W, strain FKS1 (second series), active compounds read low",1.01
same,normalized growth,"S. cerevisiae deletion strains, locus YLR342W, strain FKS1, active compounds read low",0.984
same,normalized growth,"S. cerevisiae deletion strains, locus YLR357W, strain rsc2, active compounds read low",0.98
same,normalized growth,"S. cerevisiae deletion strains, locus YLR370C, strain arc18, active compounds read low",0.992
same,normalized growth,"S. cerevisiae deletion strains, locus YLR371W, strain rom2, active compounds read low",0.986
same,normalized growth,"S. cerevisiae deletion strains, locus YLR384C, strain iki3, active compounds read low",1
same,normalized growth,"S. cerevisiae deletion strains, locus YLR418C, strain cdc73, active compounds read low",0.835 (active)
same,normalized growth,"S. cerevisiae deletion strains, locus YML016C, strain PPZ1, active compounds read low",0.977
same,normalized growth,"S. cerevisiae deletion strains, locus YML032C, strain rad52, active compounds read low",0.912
same,normalized growth,"S. cerevisiae deletion strains, locus YML120C, strain ndi1, active compounds read low",1.02
same,normalized growth,"S. cerevisiae deletion strains, locus YML124C, strain tub3, active compounds read low",0.99
same,normalized growth,"S. cerevisiae deletion strains, locus YMR058W, strain fet3, active compounds read low",1
same,normalized growth,"S. cerevisiae deletion strains, locus YMR078C, strain ctf18, active compounds read low",0.977
same,normalized growth,"S. cerevisiae deletion strains, locus YMR125W, strain sto1, active compounds read low",0.997
same,normalized growth,"S. cerevisiae deletion strains, locus YMR129W, active compounds read low",0.999
same,normalized growth,"S. cerevisiae deletion strains, locus YMR205C, strain PFK2, active compounds read low",1.01
same,normalized growth,"S. cerevisiae deletion strains, locus YMR223W, strain ubp8, active compounds read low",0.956
same,normalized growth,"S. cerevisiae deletion strains, locus YMR231W, strain pep5, active compounds read low",1.01
same,normalized growth,"S. cerevisiae deletion strains, locus YMR307W, strain GAS1, active compounds read low",0.961
same,normalized growth,"S. cerevisiae deletion strains, locus YNL067W, strain RPL9B, active compounds read low",0.96
same,normalized growth,"S. cerevisiae deletion strains, locus YNL071W, strain lat1, active compounds read low",0.993
same,normalized growth,"S. cerevisiae deletion strains, locus YNL128W, strain TEP1, active compounds read low",0.943
same,normalized growth,"S. cerevisiae deletion strains, locus YNL153C, strain GIM3, active compounds read low",0.93
same,normalized growth,"S. cerevisiae deletion strains, locus YNL183C, strain NPR1, active compounds read low",0.983
same,normalized growth,"S. cerevisiae deletion strains, locus YNL209W, strain ssb2, active compounds read low",0.983
same,normalized growth,"S. cerevisiae deletion strains, locus YNL233W, strain BNI4, active compounds read low",0.924
same,normalized growth,"S. cerevisiae deletion strains, locus YNL248C, strain rpa49, active compounds read low",1
same,normalized growth,"S. cerevisiae deletion strains, locus YNL250W, strain rad50, active compounds read low",0.987
same,normalized growth,"S. cerevisiae deletion strains, locus YNL271C, strain bni1, active compounds read low",0.986
same,normalized growth,"S. cerevisiae deletion strains, locus YNL298W, strain CLA4, active compounds read low",0.975
same,normalized growth,"S. cerevisiae deletion strains, locus YNL307C, strain MCK1, active compounds read low",0.991
same,normalized growth,"S. cerevisiae deletion strains, locus YNL322C, strain KRE1 (second series), active compounds read low",0.984
same,normalized growth,"S. cerevisiae deletion strains, locus YNL322C, strain KRE1, active compounds read low",0.976
same,normalized growth,"S. cerevisiae deletion strains, locus YNR049C, strain mso1, active compounds read low",0.993
same,normalized growth,"S. cerevisiae deletion strains, locus YNR052C, strain pop2, active compounds read low",0.977
same,normalized growth,"S. cerevisiae deletion strains, locus YOL006C, strain TOP1, active compounds read low",0.946
same,normalized growth,"S. cerevisiae deletion strains, locus YOL012C, strain htz1",1.83
same,normalized growth,"S. cerevisiae deletion strains, locus YOL147C, strain pex11, active compounds read low",0.984
same,normalized growth,"S. cerevisiae deletion strains, locus YOR001W, strain rrp6, active compounds read low",0.982
same,normalized growth,"S. cerevisiae deletion strains, locus YOR061W, strain CKA2, active compounds read low",0.959
same,normalized growth,"S. cerevisiae deletion strains, locus YOR069W, strain VPS5, active compounds read low",0.993
same,normalized growth,"S. cerevisiae deletion strains, locus YOR070C, strain gyp1, active compounds read low",0.984
same,normalized growth,"S. cerevisiae deletion strains, locus YOR080W, strain dia2, active compounds read low",1.02
same,normalized growth,"S. cerevisiae deletion strains, locus YOR083W, strain WHI5, active compounds read low",0.994
same,normalized growth,"S. cerevisiae deletion strains, locus YOR106W, strain vam3, active compounds read low",0.994
same,normalized growth,"S. cerevisiae deletion strains, locus YOR136W, strain idh2, active compounds read low",0.996
same,normalized growth,"S. cerevisiae deletion strains, locus YOR144C, strain elg1, active compounds read low",0.989
same,normalized growth,"S. cerevisiae deletion strains, locus YOR184W, strain ser1, active compounds read low",0.967
same,normalized growth,"S. cerevisiae deletion strains, locus YOR231W, strain MKK1, active compounds read low",1.07
same,normalized growth,"S. cerevisiae deletion strains, locus YOR265W, strain rbl2, active compounds read low",1
same,normalized growth,"S. cerevisiae deletion strains, locus YOR270C, strain vph1, active compounds read low",0.997
same,normalized growth,"S. cerevisiae deletion strains, locus YOR290C, strain snf2, active compounds read low",0.974
same,normalized growth,"S. cerevisiae deletion strains, locus YOR316C, strain cot1, active compounds read low",0.995
same,normalized growth,"S. cerevisiae deletion strains, locus YPL051W, strain arl3, active compounds read low",0.979
same,normalized growth,"S. cerevisiae deletion strains, locus YPL078C, strain atp4, active compounds read low",0.992
same,normalized growth,"S. cerevisiae deletion strains, locus YPL106C, strain sse1, active compounds read low",0.95
same,normalized growth,"S. cerevisiae deletion strains, locus YPL240C, strain hsp82, active compounds read low",0.99
same,normalized growth,"S. cerevisiae deletion strains, locus YPL241C, strain CIN2, active compounds read low",0.976
same,normalized growth,"S. cerevisiae deletion strains, locus YPL256C, strain CLN2, active compounds read low",1.05
same,normalized growth,"S. cerevisiae deletion strains, locus YPR119W, strain clb2, active compounds read low",0.986
same,normalized growth,"S. cerevisiae deletion strains, locus YPR141C, strain kar3, active compounds read low",0.984
same,normalized growth,"S. cerevisiae deletion strains, locus YPR163C, strain tif3, active compounds read low",0.978
same,normalized growth,"S. cerevisiae deletion strains, locus YPR167C, strain met16, active compounds read low",0.991
same,normalized growth,"S. cerevisiae deletion strains, strain wtn01, active compounds read low",1.03
same,normalized growth,"S. cerevisiae strains, strain wild type, active compounds read low",0.965
